Laboratory results from PubChem BioAssay (Tox21).
Inconclusive results are not listed. Activity calls are given as the source filed them. Unless noted, calls follow the shape of the dose curve; as a rule, active = well fitted curve in the direction sought with a large enough effect in the repeat runs; inconclusive = weak or mixed curves; inactive = no such curve, though single readings can be large; an effect the other way counts as inactive or inconclusive. Positions of bridges follow the written chain, without caps; N, C: chain ends. Non-standard residues stand in square brackets, D forms with d. Residues, ends and D or L forms follow the SMILES beside them. Orn = NCCC[C@H](N)C(=O)O; Mpa = O=C(O)CCS

Key:
[1] = qHTS assay for small molecule agonists of the p53 signaling pathway (AID 651631; calls by dose curve; also: nearly all actives have a fitted effect of over 15% in size)
Method in brief: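 Fluorescence intensity from cleaved LiveBLAzer B/G substrate (2 h, room temperature) served as the signal. Beforehand, HCT-116 reporter cells bearing p53 response elements were treated 16 h at 37 °C with DMSO-dissolved compounds.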

[2] = qHTS assay for small molecules that induce genotoxicity in human embryonic kidney cells expressing luciferase-tagged ATAD5 (AID 651632); also: nearly all actives have a fitted effect of over 15% in size
Method in brief: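 Reporter cells (HEK293T) express luciferase-tagged ATAD5, a protein that accumulates after DNA damage. Treat 16 hr at 37C/5% CO2, add Amplite, wait 30 min at RT, and read luminescence.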

[3] = qHTS assay for small molecule agonists of the p53 signaling pathway - cell viability (AID 651633; calls by dose curve;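 also: p53RE-bla HCT reporter cells with a stable beta-lactamase p53 reporter; series mostly up to about 83 µM; nearly all actives have a fitted effect of over 30% in size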)
Method in brief: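 Viability counter-read: CellTiter-Glo luminescence (30 min, room temperature) in the same p53RE-bla plates. These plates had been exposed to compounds for 16 h at 37 C.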

[4] = qHTS assay for small molecules that induce genotoxicity in human embryonic kidney cells expressing luciferase-tagged ATAD5 - cell viability (AID 651634; calls by dose curve; also: nearly all actives have a fitted effect of over 25% in size)
Method in brief: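 Seeding of 2,000 HEK293T ATAD5-luciferase cells per well preceded pin-tool compound transfer. Plates sat 15.5 hr at 37C under 5% CO2, then fluorescence was read after 30 min with CellTiter-Fluor.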

[5] = qHTS assay for small molecule disruptors of the mitochondrial membrane potential - cell viability (AID 720634; calls by dose curve;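 also: human HepG2 liver cancer cells; series mostly up to about 83 µM; nearly all actives have a fitted effect of over 20% in size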)
Method in brief: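 Measuring cytotoxicity alongside mitochondrial potential, the screen quantified ATP by luminescence in HepG2 cells after 1 hr compound incubation and a 30 min room-temperature CellTiter-Glo step.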

[6] = qHTS assay for small molecule disruptors of the mitochondrial membrane potential (AID 720635)
Method in brief: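 Mitochondrial membrane potential tracked with Mito-MPS dye, red aggregates (ex 540/em 590 nm) against green monomers (ex 490/em 535 nm). Compound treatment 1 hr at 37C, dye 30 min in HepG2.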

[7] = qHTS assay to test for compound auto fluorescence at 590 nm (red) in HepG2 cells (AID 720674)
Method in brief: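 Red autofluorescence (Ex/Em 540/590 nm, Rose Bengal sodium equivalents) was measured in HepG2 cells, 2,000 per well in MEM plus 10% FBS, plated overnight at 37 C. Readings were taken 1 hr after adding 23 nL compound or DMSO, at 37 C and 5% CO2.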

[8] = qHTS assay to test for compound auto fluorescence at 535 nm (green) in HepG2 cells (AID 720675)
[9] = qHTS assay to test for compound auto fluorescence at 460 nm (blue) in HEK293 cells (AID 720678)
Method in brief: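 Blue-channel (Ex/Em 405/460 nm) intensity measured in HEK293 cultures after overnight compound exposure at 37C; signal expressed relative to triamterene. Cells plated 2,000 per well in 10% dialyzed FBS medium and allowed 4-5 hr to attach.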

[10] = qHTS assay to test for compound auto fluorescence at 590 nm (red) in HEK293 cells (AID 720679)
Method in brief: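 Red-channel autofluorescence (Ex/Em 540/590 nm; Rose Bengal sodium reference) was measured after overnight 37C, 5% CO2 exposure of attached HEK293 cells, 2,000 per well in medium with 10% dialyzed FBS.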

Measured: Potency

CC(C)CN(C[C@@H](OP(=O)(O)O)[C@H](Cc1ccccc1)NC(=O)O[C@H]1CCOC1)S(=O)(=O)c1ccc(N)cc1
inactive: all assays above

CCOc1ccc(N=C(C)Nc2ccc(OCC)cc2)cc1
inactive: all assays above

NCCCC[C@H](NC(=O)[C@@H]1CCCN1C(=O)[C@@H]1CSSC[C@H](NC(=O)CNC(=O)CNC(=O)CN)C(=O)N[C@@H](Cc2ccc(O)cc2)C(=O)N[C@@H](Cc2ccccc2)C(=O)N[C@@H](CCC(N)=O)C(=O)N[C@@H](CC(N)=O)C(=O)N1)C(=O)NCC(N)=O (H-GGGCYFQNCPKG-NH2; disulfide 4-9)
inactive: all assays above

CCOC(=O)CCC(=O)O[C@H]1[C@H](O[C@@H]2[C@@H](C)[C@H](O[C@H]3C[C@@](C)(OC)[C@@H](O)[C@H](C)O3)[C@@H](C)C(=O)O[C@H](CC)[C@@](C)(O)[C@H](O)[C@@H](C)C(=O)[C@H](C)C[C@@]2(C)O)O[C@H](C)C[C@@H]1N(C)C
inactive: all assays above

Cn1nnnc1SCC1=C(C(=O)O)N2C(=O)[C@@H](NC(=O)[C@H](OC=O)c3ccccc3)[C@H]2SC1
inactive: all assays above

CCOc1ccc(C[C@H]2NC(=O)CCSSC[C@@H](C(=O)N3CCC[C@H]3C(=O)N[C@@H](CCCN)C(=O)NCC(N)=O)NC(=O)[C@H](CC(N)=O)NC(=O)[C@H]([C@@H](C)O)NC(=O)[C@H]([C@@H](C)CC)NC2=O)cc1 ([Mpa][dY](Et)ITNCP[Orn]G-NH2; disulfide 1-6)
inactive: all assays above

CC1(C)S[C@@H]2[C@H](NC(=O)Cc3ccccc3)C(=O)N2[C@H]1C(=O)O
inactive: all assays above

CCOC(=O)[C@H](CCc1ccccc1)N[C@H]1CCCN2CCC[C@@H](C(=O)O)N2C1=O
inactive: all assays above

O=C(c1cc2ccccc2o1)N1CCN(Cc2ccccc2)CC1
inactive: all assays above

CC#CCC(C)[C@H](O)/C=C/[C@@H]1[C@H]2C/C(=C/CCCC(=O)O)C[C@H]2C[C@H]1O (stereo not given in full)
inactive: all assays above

COc1ccc(C(=O)Nc2ccccc2CCC2CCCCN2C)cc1 (stereo not given)
inactive: all assays above

O=C(/C=C/c1cccc(F)c1)NC1CC1
inactive: all assays above

CCC(CN)CC(C)CCNCC(O)CNCC(C)CC(CC)CN (stereo not given)
inactive: all assays above

CC[N+](C)(C)Cc1ccccc1Br
inactive: all assays above

C=C1CC2C3CCC4=CC(=O)C=C[C@]4(C)[C@@]3(F)[C@@H](O)C[C@]2(C)[C@@]1(O)C(=O)COC(C)=O (stereo not given in full)
inactive: all assays above

CO[C@@H]1[C@@H](O[C@@H]2O[C@H](C)[C@@H](O[C@H]3C[C@@](C)(O)[C@@H](OC(=O)CC(C)C)[C@H](C)O3)[C@H](N(C)C)[C@H]2O)[C@@H](CC=O)C[C@@H](C)[C@@H](O)/C=C/C=C/C[C@@H](C)OC(=O)C[C@H]1O
inactive: all assays above

O=P(O)(O)OC(CO)CO
inactive: all assays above

N[C@@H](C(=O)N[C@@H]1C(=O)N2C(C(=O)O)=C(CSc3cn[nH]n3)CS[C@H]12)c1ccc(O)cc1
inactive: all assays above
